Source: PubChem BioAssay
Anesthetic bind: candidate novel general anesthetic via apoferritin binding | apoferritin/1-aminoanthracene competitive binding, fluorescence | Potency, µM (titrated, usually from 77.5 µM), for the others: at the highest dose activity change, negative = displacement, usual class: inhibitors | actives 0.074% (n = 350,000) | AID 485281; also: potency is read from the fitted curve at half-maximal effect; % is scaled to controls: 0 for no effect and ±100 for the full control effect; nearly all actives have a fitted effect of over 20% in size
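Steps: apoferritin (10 uM) was premixed with half-saturated 1-AMA in PBS, compounds were pin-transferred, plates stood 10 min at room temperature, fluorescence was read at 380/535 nm, and curves were fitted with a Hill equation.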
IL-2 act: IL-2 activation | IL-2 activation reporter assay, cell-based qHTS; stimulated with anti-CD3/CD4/CD28 beads; in transgenic mouse T cells | AID 652025 | actives 0.065% (n = 360,000) | activation, % (series mostly up to about 46 µM); in the data active = activation above about 50%; inconclusive = mostly about 30% to 49%; also: 0% is about no effect
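Readout: EGFP and DsRed signals by fluorescent plate cytometry. Unstimulated transgenic mouse T cells received compound 60 min before antibody-bead stimulation, then incubated 18 h at 37 degrees C.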
PKM2 activator: PKM2 (human) enzyme activation | purified PKM2, Kinase-Glo ATP luminescence, activation; response scale: 0% is enzyme alone, no compound | Potency, µM (series often up to 57.5 µM), inactives show top-dose activation, most hits filed as activators | actives 0.34% (n = 260,000); also: potency is read from the fitted curve at half-maximal effect; % is scaled to controls: 0 for no effect and ±100 for the full control effect; nearly all actives have a fitted effect of over 55% in size
Target sequence (P14618 whole entry, looked up): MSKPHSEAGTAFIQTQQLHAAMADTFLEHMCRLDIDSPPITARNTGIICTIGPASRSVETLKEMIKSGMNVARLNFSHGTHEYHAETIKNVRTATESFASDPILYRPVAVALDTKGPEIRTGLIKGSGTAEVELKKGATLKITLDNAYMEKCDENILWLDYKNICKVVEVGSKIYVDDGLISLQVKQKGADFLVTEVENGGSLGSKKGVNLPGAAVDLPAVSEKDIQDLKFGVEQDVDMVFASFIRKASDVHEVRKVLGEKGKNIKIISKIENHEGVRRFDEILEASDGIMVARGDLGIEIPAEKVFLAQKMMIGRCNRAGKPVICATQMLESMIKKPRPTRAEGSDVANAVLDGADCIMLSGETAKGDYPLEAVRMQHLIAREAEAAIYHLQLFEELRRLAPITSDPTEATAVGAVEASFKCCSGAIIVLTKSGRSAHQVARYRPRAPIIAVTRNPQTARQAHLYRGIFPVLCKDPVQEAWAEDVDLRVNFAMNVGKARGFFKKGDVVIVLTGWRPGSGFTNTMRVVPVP
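ATP formation by purified human PK-M2, quantified via coupled luciferase luminescence after 1 h at room temperature with 0.1 mM ADP and 0.5 mM PEP final.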
Integrin act MD: activates integrin-mediated alleviation for muscular dystrophy | alpha7betagal myoblasts, beta-gal FDG fluorescence, 48 h | Potency, µM (top dose mostly 38.3 µM), without a hit: at the highest dose activation, actives largely listed as activators | actives 0.064% (n = 350,000) | AID 624291;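 also: potency is read from the fitted curve at half-maximal effect; 100% = response of the positive control SU9516; nearly all actives have a fitted effect of over 60% in size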
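alpha7betagal+/- myoblasts (passage 13, 250/well) treated 48 h at 37C with compounds at 1:260 dilution of DMSO stock. Lysed, then beta-galactosidase activity read as FDG fluorescence (ex 480/em 540) after 30 min, with pre-read for autofluorescence.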
BRCA1 expr act: activators of BRCA1 expression; MCF7-BRCA1-FFLuc reporter, luminescence, 48 h; response scale: scaled: vehicle 0%, 10 µM genistein 100%; actives 1.1% (n = 380,000); Potency, µM (doses to about 46.1 µM), for inactives: at the top dose activation, hits mostly activators; AID 624202; also: potency is read from the fitted curve at half-maximal effect; nearly all actives have a fitted effect of over 80% in size
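MCF7-BRCA1-FFLuc cells, 2000/well in phenol-red-free MEM, attached 2 h then treated 48 h at 37 C. Luciferase luminescence read 15 min after reagent; normalized to genistein maximum activation (10microM) and DMSO, concentration-response fitted.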
* = called active by the depositor; [ ] = another dose, or the depositor's remark. An excerpt weighted towards active compounds, which were near 1.3% of everything screened. Unless noted, calls follow the shape of the dose curve; as a rule, active = well fitted curve in the direction sought with a large enough effect; inconclusive = small, poorly fitted or top-dose-only effect, or another doubt; inactive = no such curve, though single readings can be large; an effect the other way counts as inactive or inconclusive.

What do the screens show for `CC(C)(C)c1csc(NC(=O)c2ccc(Br)o2)n1`?
Anesthetic bind: inconclusive; IL-2 act: -2.8; PKM2 activator: 2.1%; Integrin act MD: 11.2%; BRCA1 expr act: 10µM*

Results for N/C(=N\OC(=O)CSc1ccccc1)c1ccccn1 ?
Anesthetic bind: inconclusive; IL-2 act: -0.5; PKM2 activator: -0.5%; Integrin act MD: inconclusive; BRCA1 expr act: 6.31µM*

How did Cc1cc(=O)oc2cc(NS(=O)(=O)c3ccc(F)cc3)ccc12 do in these assays?
Anesthetic bind: 425.4%; IL-2 act: -3.7; PKM2 activator: inconclusive; Integrin act MD: -9.3%; BRCA1 expr act: -19.2%

What do the screens show for `Nc1c(C(=O)N/N=C/c2cccnc2)oc2nc(-c3ccccc3)cc(-c3ccco3)c12`?
Anesthetic bind: -5.7%; IL-2 act: 318.4*; PKM2 activator: 8.1%; Integrin act MD: 16.9%; BRCA1 expr act: -23.3%

Results for COc1ccc(CNC(=O)N2CCN(S(=O)(=O)c3ccc(C)cc3C)CC2)cc1 ?
Anesthetic bind: 5.3%; IL-2 act: -3.4; PKM2 activator: 4.47µM*; Integrin act MD: -9.9%; BRCA1 expr act: -16.6%

Results for CC(=O)N(O)C/C=C/c1cccc(Oc2ccccc2)c1 ?
Anesthetic bind: -14.0%

What do the screens show for `CCOc1ccc(NC(=O)CN2C(=O)NC(CCSC)C2=O)cc1` (stereo not given)?
Anesthetic bind: -0.4%; IL-2 act: 1.3; PKM2 activator: 0.3%; Integrin act MD: 10µM*; BRCA1 expr act: 13.3%

How did Cc1ccc(C(=O)NCC(=O)Nc2cc(C)ccn2)cc1 do in these assays?
IL-2 act: 0.0; Integrin act MD: -5.1%; BRCA1 expr act: 32.9%

Results for O=C(CCNC(=O)c1ccc(Cl)cc1)NCCC1=CCCCC1 ?
IL-2 act: 1.6; Integrin act MD: 0.0%; BRCA1 expr act: 7.94µM*

Results for Cc1cccc(C)c1NC(=O)CSc1nnc(-c2ccco2)c(-c2ccco2)n1 ?
Anesthetic bind: inconclusive; IL-2 act: -0.4; PKM2 activator: 11.2µM*; Integrin act MD: -22.0%; BRCA1 expr act: -29.7%

Results for COc1ccc(NC(=O)Cn2c(=O)n(-c3cc(C)cc(C)c3)c(=O)c3oc4ccccc4c32)cc1OC ?
Anesthetic bind: -8.5%

Results for N#Cc1nc(-c2ccc(OCc3ccccc3Cl)cc2)oc1N1CCC(C(N)=O)CC1 ?
BRCA1 expr act: 6.5%

How did Cc1nc(-c2ccc(NC(=O)CC(C)C)cc2)cs1 do in these assays?
Anesthetic bind: -3.0%; IL-2 act: -2.1; PKM2 activator: -11.5%; Integrin act MD: 12.6%; BRCA1 expr act: 2.24µM*

What do the screens show for `COc1ccc(-c2csc(N=C(N)N)n2)cc1`?
Anesthetic bind: -13.8%; IL-2 act: -3.4; PKM2 activator: -11.5%; Integrin act MD: 0.0%; BRCA1 expr act: inconclusive

Results for O=C(N/N=C/c1c(Cl)cccc1Cl)c1ccc(F)cc1 ?
Anesthetic bind: -14.9%; IL-2 act: -1.8; PKM2 activator: 1.3%; Integrin act MD: -17.1%; BRCA1 expr act: -11.3%

How did CC#CCN1c2ccccc2[C@]23C[C@@H](C(=O)OC)N(S(=O)(=O)c4ccc(C)cc4)C2=NC(C(=O)OC)=C(C(=O)OC)[C@H]13 do in these assays?
PKM2 activator: -2.8%[11.5 µM]

Results for Cc1cc(=O)oc2cc(NS(=O)(=O)c3ccccc3)ccc12 ?
Anesthetic bind: 366.6%; IL-2 act: -3.4; PKM2 activator: 15.8µM*; Integrin act MD: 8.9%; BRCA1 expr act: -2.2%

What do the screens show for `Cc1ccc(/C=C/c2onc(C)c2S(=O)(=O)N2CCC(C(=O)N3CCOc4ccc(C)cc43)CC2)cc1`?
Anesthetic bind: -6.4%
